What all share (assay): NCI-60 one-dose screen, 48 h (100 = growth as untreated, 0 = no growth, -100 = all killed)
Common to all, as to conditions: 10 µM unless noted

Assay [1] concerns SR leukemia.
The test system of assay [2] is RPMI-8226 leukemia.
In assay [3] the test system is OVCAR-8 ovarian.
Assay [4] relates to OVCAR-5 ovarian.
In assay [5] the test system is OVCAR-4 ovarian.
The test system of assay [6] is SK-OV-3 ovarian.
Assay [7] relates to OVCAR-3 ovarian.
The test system of assay [8] is HS 578T breast.
The subject of assay [9] is NCI/ADR-RES ovarian.
Assay [10] deals with IGROV1 ovarian.

About 83,000 compounds went through this panel and 20% of them were active in at least one assay; those are over-represented in the sample as a whole.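 The test compound was applied at a single concentration to cells in 96-well plates for 48 hours, and percent growth was recorded.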 A number with no mark means an inactive call. Active and inactive are the calls of the source. How the source made its calls: active means growth percent below 10; inactive means the rest.

As to `C=C(CN1CCc2c([nH]c3ccccc23)C1)c1ccc(C(=O)Nc2ccon2)cc1`, the growth is 80.9% in assay [1]; 78.4% in assay [2]; 78.2% in [3]; 90.2% in assay [4]; 85.5% in assay [5]; 61.8% in [6]. Also, the growth in assay [7] was 92.6%; in assay [8], 94.4%; in assay [9], 99.9%.

Consider `O=c1oc2c(cc1-c1ccc([N+](=O)[O-])cc1)C(O)Oc1ccccc1-2` (centres undefined), for which the growth in [1] was 56.2%; in [2], 50.2%; in assay [3] it was 94.7%; in assay [4], 82.1%; in assay [5], 86.4%; in assay [6] it was 99.6%. In addition, the growth is 111% in assay [7], 102% in assay [8] and 72.2% in [9].

With `CCCCN1c2nc3ccccc3cc2Sc2cc3ccccc3nc21`, the growth in assay [1] was 76.5%; in [2], 78.4%; in assay [3] it was 106%; in assay [4], 93.6%; in assay [5] it was 93.7%; in assay [6], 112%. In addition, the results for the growth in assay [7], in assay [8] and in assay [9] were 294%, 99.8% and 106%, respectively.

Consider `O=C1c2cccc(NCCN=Cc3ccccc3O)c2C(=O)c2c(NCCN=Cc3ccccc3O)cccc21`, for which the growth was -20.9% (active) in assay [1]; -9.08% (active) in assay [2]; 17% in assay [3]; 15.9% in assay [4]; 2.43% (active) in [5]; 29% in assay [6]. Further, the results for the growth in [7], in [8] and in assay [9] were 11.1%, 4.31% (active) and 93.9%, respectively.

Turning to `COc1ccc(C(=O)COc2ccc(/C=C3\Oc4ccc5ccccc5c4C3=O)cc2)cc1`, the growth in assay [1] is 40.2%; in assay [2], 66.8%; in assay [3] it was 90.6%; in [4] it was 106%; in [5] it was 88.9%; in assay [6], 97.8%. In addition, the growth in assay [7] is 115%; in assay [8], 96.3%; in [9], 97.4%.

Take `O=c1[nH]cc(Nc2cc(Cl)c3nonc3c2[N+](=O)[O-])c(=O)[nH]1`: the growth is 100% in assay [1]; 96.2% in assay [2]; 98.4% in assay [3]; 98.1% in [4]; 121% in assay [5]; 104% in assay [6]. The results for the growth in [7], in [8] and in assay [9] were 123%, 47.8% and 96%, respectively.

Turning to `CCCCCCCCCCCCCCCCCC1=NC(C)(CO)CO1` (centres undefined), the growth in assay [1] is 118%; in assay [2], 86.7%; in assay [3], 97.6%; in [4], 90.5%; in [6], 97.8%; in [10], 101%. In addition, the growth is 95.3% in [7], 92.5% in assay [8] and 85.8% in assay [9].

As to `CC(=O)Nc1ccc(C(=O)COc2cccc(/C=C3\CCc4ccccc4C3=O)c2)cc1`, the growth in assay [1] is 52.4%; in assay [2] it was 19.6%; in assay [3], 88.4%; in assay [4] it was 104%; in [5], 83.4%; in assay [6] it was 95.5%. Further, the growth in [7] was 238%; in [8], 99.7%; in assay [9], 83%.

As for `COc1cc(/C=C/c2cc(/C=C/c3ccc(O)c(OC)c3)n(C(=O)c3ccc(Cl)cc3)n2)ccc1O`, the growth in [1] is 3.07% (active); in assay [2], -16.1% (active); in [3], 29.1%; in [4] it was 79.9%; in [5], 36.5%; in assay [10], 34%. For the same molecule, the growth in assay [7] was 7.65% (active); in assay [8], 10.1%; in assay [9], 21.9%.

As for `CCOC(=O)c1sc(NC(=O)COc2cccc(/C=C3\CCc4cc(OC)ccc4C3=O)c2)nc1C`, the growth in assay [1] was -19.4% (active); in assay [2], 12.6%; in [3], 73%; in assay [4] it was 98%; in assay [5], 73.2%; in [6] it was 99%. The growth in assay [7] is 38.2%; in [8] it was 91.7%; in [9], 47.7%.

With `CCCCOP(=O)(OCCCC)C(C(=O)OCC)C(CC(=O)OCC)C(=O)OCC` (centres undefined), the growth in assay [1] is 128%; in assay [2] it was 109%; in assay [3], 106%; in assay [4], 100%; in assay [6] it was 105%; in assay [10] it was 112%. Further, the growth was 123% in assay [7] and 113% in assay [9].

Turning to `O=C(N/N=C/c1cccc([N+](=O)[O-])c1)c1ccc(Br)o1`, the growth in [1] is 134%; in assay [2] it was 85.9%; in assay [3], 39.4%; in assay [4], 107%; in [5] it was 105%; in assay [6], 97.7%. In addition, the growth in [8] is 158%; in assay [9], 101%.

On to `O=C(/C=C(\Nc1ccccc1)c1ccccc1)c1cn(-c2ccc([N+](=O)[O-])cc2)nn1`, for which the growth in assay [1] is 69.4%; in assay [2], 84%; in [3] it was 53.5%; in assay [4], 116%; in assay [5], 87.9%; in assay [6], 106%. The growth in assay [8] is 63%; in assay [9], 111%.

In the case of `Cc1ccc(S(=O)(=O)NCCN2c3nc4ccccc4cc3Sc3cc4ccccc4nc32)cc1`, the growth in assay [1] was 73.7%; in assay [2] it was 78.7%; in assay [3], 34.1%; in [4] it was 85.6%; in assay [5], 22.9%; in [6] it was 53.3%. Also, the growth is 33.4% in [8] and 63.1% in assay [9].

Consider `COc1ccc(C(=O)COc2cccc(/C=C3\COc4ccc5ccccc5c4C3=O)c2)cc1`, for which the growth in assay [1] was 35%; in assay [2], 2.86% (active); in assay [3], 36.9%; in assay [4] it was 98.3%; in assay [5], 28.1%; in [6], 95.7%. Moreover, the figures for the growth in assay [8] and in assay [9] were 88% and 46.5%, respectively.

Regarding `CC(=O)Nc1ccc(C(=O)COc2ccc(/C=C3\CCc4ccccc4C3=O)cc2)cc1`, the growth in assay [1] is 84.4%; in [2], 83.3%; in assay [3], 98.8%; in assay [4], 101%; in assay [5], 104%; in assay [6] it was 117%. Besides, the growth in assay [7] was 111%; in assay [8], 99%; in assay [9], 96.2%.

In the case of `CCCn1c(N)c(C(=O)CNc2ccc(I)cc2)c(=O)[nH]c1=O`, the growth in assay [1] is 139%; in assay [2], 29.1%; in assay [3], 49.5%; in [4] it was 137%; in [5], 74.4%; in assay [6] it was 56%. Moreover, the growth is 44.3% in [8] and 77.1% in assay [9].

As to `O=C(NC1CCS(=O)(=O)C1)c1ccc(C(=O)c2ccccc2)cc1` (centres undefined), the growth is 133% in [1]; 72.8% in assay [2]; 70% in [3]; 102% in assay [4]; 98.1% in assay [5]; 113% in assay [6]. The growth in [7] was 121%; in assay [8], 34.5%; in [9], 117%.

In the case of `COC(=O)N/N=C/c1coc2ccc(Cl)cc2c1=O`, the growth in assay [1] is 53.8%; in [2], 60.3%; in assay [3] it was 110%; in assay [4], 95.3%; in assay [5] it was 97%; in [6], 92.3%. In addition, the growth is 63.4% in [7], 92.8% in assay [8] and 99% in assay [9].

Turning to `O=C(O)CCNS(=O)(=O)c1ccc(-c2ccccc2)cc1`, the growth in assay [1] is 88.9%; in [2] it was 69%; in assay [3], 97.7%; in [4], 107%; in [5], 101%; in assay [6], 107%. The results for the growth in assay [7], in assay [8] and in assay [9] were 114%, 9.34% (active) and 108%, respectively.

In the case of `COc1cccc(C2=NN(C(C)=O)C(c3cc(OC)c(OC)c(OC)c3)C2)c1` (centres undefined), the growth was -6.23% (active) in assay [1]; 4.18% (active) in [2]; 37.5% in assay [3]; 58.3% in assay [4]; 48.5% in assay [5]; 30.4% in assay [6]. Moreover, the growth in assay [7] is 33.1%; in assay [8], 15.4%; in assay [9] it was 19%.

Regarding `Cc1ccc(-c2c3c(N)nc(-c4ccncc4)nc3nc3c2c(C)nn3-c2ccccc2)cc1`, the growth in assay [1] was 3.61% (active); in [2], 62.5%; in assay [3], 21.9%; in assay [4], 65%; in assay [6], -22.1% (active); in assay [10], 71.7%. Besides, the growth in assay [7] is 73.6%; in [8], 32.7%; in assay [9], 46.6%.

Turning to `COc1ccc(-c2cc(-c3cccnc3)nc(S(=O)(=O)CC(=O)Nc3ccc(C)cc3)c2C#N)cc1OC`, the growth in [1] is 77.4%; in assay [2], 79.8%; in [3], 91.6%; in [4] it was 120%; in [5], 90.3%; in [10] it was 107%. Moreover, the figures for the growth in assay [7], in assay [8] and in assay [9] were 95.4%, 81.9% and 86.8%, respectively.

As for `Oc1c(N=Nc2nn[nH]n2)ccc2ccccc12`, the growth in [1] is 106%; in assay [2] it was 89.3%; in assay [3], 91%; in [4], 97.3%; in [6] it was 97.7%; in [10] it was 78.5%. The growth is 71.6% in [7], 91% in assay [8] and 96.2% in assay [9].

For `Cc1cc(C)cc(S(=O)(=O)n2ccc(-c3ccc4c(c3)CCC(C)(C)O4)n2)c1`, the growth was 76.5% in [1]; 73.2% in assay [2]; 91% in assay [3]; 116% in [4]; 67.3% in assay [5]; 105% in assay [10]. The growth in assay [7] was 87.9%; in assay [8], 92.7%; in assay [9], 79%.

Consider `C=CCNC(=O)/C(=C/c1cccc([N+](=O)[O-])c1)NC(=O)c1ccccc1`, for which the growth was 207% in assay [1]; 108% in assay [2]; 98.7% in [3]; 101% in assay [4]; 99.3% in assay [5]; 99.9% in assay [6]. For the same molecule, the figures for the growth in assay [7], in assay [8] and in assay [9] were 108%, 108% and 106%, respectively.

For `c1ccc(N2c3nc4ccccc4cc3Sc3cc4ccccc4nc32)nc1`, the growth in assay [1] was 77.7%; in assay [2] it was 80.9%; in assay [3] it was 88.8%; in assay [4], 81.9%; in assay [5], 102%; in assay [6], 104%. Moreover, the growth in assay [8] is 83.2%; in assay [9], 82.7%.

On to `COC(=O)c1cc2oc(/C=N\NC(=O)c3cc4oc(C)c(C)c4[nH]3)cc2[nH]1`, for which the growth is 51.4% in assay [1]; 35.1% in assay [2]; 108% in [3]; 111% in assay [4]; 118% in assay [5]; 100% in assay [6]. For the same molecule, the growth is 128% in [7] and 102% in [9].

In the case of `Cc1cc(Cl)ccc1Nc1nc(C(F)(F)F)ccc1C(=O)N/N=C/c1ccc(Cl)cc1`, the growth is -37.5% (active) in [1]; -12.7% (active) in assay [2]; 11.2% in assay [3]; 6.57% (active) in assay [4]; 0.502% (active) in assay [5]; -15.4% (active) in assay [6]. Further, the results for the growth in assay [7] and in assay [9] were 1.27% (active) and 4.33% (active), respectively.

As for `CCCCNCCCN(CCCC)CCCNCCCC`, the growth in assay [1] was 108%; in assay [2], 99.6%; in [3], 96%; in [4] it was 108%; in assay [6], 100%; in [10], 99.5%. The results for the growth in assay [7], in assay [8] and in assay [9] were 107%, 80.2% and 99.9%, respectively.

Take `Cc1ccc(-c2cc(-c3ccccc3)n(-c3ccccc3)n2)cc1`: the growth in assay [1] is 72.3%; in [2], 83.8%; in assay [3], 105%; in [4], 95.8%; in assay [5], 85.3%; in [6], 105%. Further, the growth in assay [7] was 103%; in assay [9], 101%.

Values taken from PubChem BioAssay (NCI).
